PPC-1+TRAIL kill: compounds killing PPC-1 cancer cells with TRAIL present, primary screen, TRAIL potentiator project, ATPLite luminescence, uHTS; PPC-1 cells + TRAIL, ATPLite viability luminescence; cell killing (% activity), % at 4 µM or 5 µM; 220,000 compounds, 0.41% hits; AID 1443, 2008;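 active = cell killing above 50% in the first pass at 4 µM, then a duplicate retest at 5 µM averaging 50% or more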
HSP90 inh: HSP90 inhibitors, primary screen, cell lysate, luminescence. inhibition, % at 5.6 µM. Rabbit reticulocyte lysate, luciferase refolding luminescence, 3 h. 290,000 compounds, 0.91% hits;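 active = inhibition above the screen-wide mean plus 3 SD, computed separately per campaign, cut at about 16% in these data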;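 note: inhibitors lower the luminescence because luciferase stays unfolded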
TROY signal inh: inhibitors of TROY-driven NF-kB signaling, primary screen, Q293 LMP1-TROYcd cells, NF-kB luciferase, uHTS; Q293 LMP1-TROYcd NF-kB luciferase reporter, 4 h; 360,000 compounds, 0.98% hits; inhibition, % at 10 µM;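 active = compounds whose plate-normalised and pattern-corrected inhibition of the luciferase reporter signal at the single screening dose is 50% or more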
Platelet DG rel: inhibitors of platelet dense granule secretion, primary screen, cell-based, MLPCN, human platelets. human platelet-rich plasma, SFLLRN dense granule ATP release, luminescence. inhibition, %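 (compounds screened at 7.5 µM in platelet-rich plasma)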. 300,000 compounds, 0.22% hits. AID 1663, 2009;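 active = mean replicate score, as percent of positive control, at or above 50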
C8 TRAIL sens: viability loss with TRAIL in NB7+C8 cells, primary screen, TRAIL sensitizer project, cell-based, ATPlite luminescence; inhibition (viability loss, TRAIL sensitization), % at 10 µM; 360,000 compounds, 1% hits;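 active = compounds causing at least 50% loss of cell viability in the single-dose screen, relative to plate controls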
TWEAK Fn14 block: inhibitors of TWEAK-Fn14 signaling, primary screen, luciferase reporter cells, uHTS. inhibition, % at 10 µM. TWEAK-stimulated Fn14 reporter cells, luciferase luminescence, 8 h. 360,000 compounds, 2% hits; in the data active = inhibition above about 50%
Of the large screens only hits and unclear results are named; the others gave an inactive call. Only some compounds are listed: those with a hit (about 3.5% of all), similar ones and a draw of the others.

COc1ccc(-c2ccc(C(=O)Nc3cc(OC)c(OC)c(OC)c3)c3occc23)c(C)c1	none (no result: PPC-1+TRAIL kill, HSP90 inh, Platelet DG rel)
C/C(Cn1nnc([N+](=O)[O-])n1)=N\NC(=O)c1ccccc1O	C8 TRAIL sens 59
Cc1sc2nc(C)n(/N=C/c3ccc(O)cc3)c(=O)c2c1C	C8 TRAIL sens 50
Cc1cc(C)cc(SCc2noc(C(=O)NCCC(C)C)c2C(=O)NCCC(C)C)c1	none (no result: PPC-1+TRAIL kill, HSP90 inh)
COc1ccc(NC(=O)Cn2nnc(-c3ccccc3NS(=O)(=O)c3ccccc3)n2)cc1	TWEAK Fn14 block 54
O=C(Nc1ccc2c(c1)OCCO2)NC1CCCCC1	C8 TRAIL sens 55
CC(C)c1ccc(CC(=O)N2CCC2(C)C(=O)Nc2ccc3c(c2)OCCO3)cc1 (centres undefined)	TWEAK Fn14 block 51 (no result: PPC-1+TRAIL kill, HSP90 inh, Platelet DG rel)
COc1ccc(/C=C/C(=O)c2ccc([N+](=O)[O-])o2)cc1	C8 TRAIL sens 51.2, TWEAK Fn14 block 53.8 (no result: PPC-1+TRAIL kill, HSP90 inh)
O=C(CSc1nnc(C2CC2)n1C1CC1)c1ccccc1F	none (no result: PPC-1+TRAIL kill, HSP90 inh, Platelet DG rel)
C/C=C/c1ccc(OCCCNCC(C)O)c(OC)c1 (centres undefined)	TWEAK Fn14 block 85.8 (no result: TROY signal inh)
CCN1CCN(c2cc(C)c3cc(NC(=S)N4CCCC4)ccc3n2)CC1	none
COC(=O)c1nn(-c2ccc(-c3ccccc3)cc2)cc1O	Platelet DG rel 64, C8 TRAIL sens 58, TWEAK Fn14 block 81
Cc1ccccc1NC(=O)COC(=O)c1ccc(S(C)(=O)=O)c([N+](=O)[O-])c1	none
COC(=O)c1ccccc1NC(=O)c1cc(C2CC2)on1	none
CC(=O)Oc1ccc(-c2cccc(C(=O)OCC(=O)Nc3ccccc3Oc3ccccc3)c2)cc1	none
O=C(COC(=O)CC(c1ccccc1)c1ccccc1)NCc1ccc(Cl)cc1	TWEAK Fn14 block 62
CCN(CC)C(=O)C1=C(C)N(Cc2ccccc2)C(=O)C(CC(=O)NCc2cccs2)C1 (centres undefined)	none (no result: PPC-1+TRAIL kill, HSP90 inh, Platelet DG rel)
Clc1ccccc1C1=Nn2c(nnc2-c2ccncc2)SC1	TWEAK Fn14 block 64
CC(C)C[C@H]1CNC(=O)C(=O)N1C[C@@H]1CCCN1C[C@H](Cc1ccccc1)N1C[C@H](Cc2ccccc2)N(CCc2ccccc2)C(=O)C1=O	none (no result: PPC-1+TRAIL kill, HSP90 inh, Platelet DG rel)
Cc1ccc(C(=O)O)cc1NS(=O)(=O)c1ccc2ccccc2c1	none (no result: PPC-1+TRAIL kill)
CCOc1ccccc1N(C)S(=O)(=O)c1ccc2c(c1)CCN2C(=O)CCC(=O)O	none (no result: PPC-1+TRAIL kill)
Cc1nn(-c2ccccc2)c2[nH]c(=O)c(CNc3ccc4c(c3)OCCO4)cc12	TROY signal inh 66.2, TWEAK Fn14 block 57.9
Cn1c(Sc2ccc(Br)cc2)c(C=O)c2ccccc21	TWEAK Fn14 block 55 (no result: TROY signal inh)
COCC(C)n1c(C)cc(C(=O)COC(=O)C2=NN(c3ccccc3)C(=O)CC2)c1C (centres undefined)	none
COc1ccc(Cl)cc1/C=C1/C(=O)ON=C1C	none (no result: PPC-1+TRAIL kill)
Cc1ccc(C(=O)O/N=C(\N)c2ccc(Br)cc2)cc1	C8 TRAIL sens 81
CC1=NOC(=O)/C1=C\c1ccc(-c2ccc(Br)cc2C(=O)O)o1	none
CC1CCN(C(=O)Cn2c(=O)n(Cc3ccco3)c(=O)c3sccc32)CC1	none (no result: PPC-1+TRAIL kill)
COc1ccc(-c2cc(C(=O)NC3=NCCS3)c3ccccc3n2)cc1OC	none
O=C(NC(=S)N1CCc2ccccc21)c1ccccc1Cl	none (no result: PPC-1+TRAIL kill)
Cc1ccc(NC(=O)c2ccc(N/N=C/c3cccc(O)c3)c([N+](=O)[O-])c2)cc1	PPC-1+TRAIL kill 53
CCCCCC(=O)NN=C1CCN(Cc2ccccc2)CC1	TWEAK Fn14 block 94
O=C(Nc1cc(C(F)(F)F)ccc1N1CCOCC1)c1ccccc1F	TWEAK Fn14 block 62 (no result: TROY signal inh)
Cn1ccc2c(-c3cccc4ccccc34)cc3c(c21)C1CCC3C1 (centres undefined)	TROY signal inh 77, TWEAK Fn14 block 82 (no result: PPC-1+TRAIL kill, HSP90 inh, Platelet DG rel)
COc1cc2nc(SCc3ccc(Cl)cc3Cl)n(Cc3cccs3)c(=N)c2cc1OC	none
CCn1c(=O)c([N+](=O)[O-])c(Cl)c2ccccc21	C8 TRAIL sens 52
COc1cccc(COC(=O)c2c(C)nn(-c3ccccc3)c2Cl)c1OC	none (no result: PPC-1+TRAIL kill)
O=C(COC(=O)c1ccccc1)Nc1ncc([N+](=O)[O-])s1	none (no result: PPC-1+TRAIL kill, HSP90 inh, Platelet DG rel)
COCC(C)n1c(=O)sc2ccccc2c1=O (centres undefined)	none
COc1ccccc1C(=O)Nc1ccccc1SC(=O)c1ccccc1OC	TROY signal inh 50 (no result: PPC-1+TRAIL kill)
Cc1c(NC(=O)/C(=C\c2ccccc2)NC(=O)c2ccccc2)c(=O)n(-c2ccccc2)n1C	TWEAK Fn14 block 93.6
Cc1ccc(N2CC(C(=O)Nc3ccc4c(c3)OCCO4)CC2=O)cc1C (centres undefined)	TWEAK Fn14 block 54.4 (no result: PPC-1+TRAIL kill)
CC(=O)Nc1ccc(S(=O)(=O)NC2(C(F)(F)F)C(=O)Nc3c2c(=O)[nH]c(=O)n3C)cc1 (centres undefined)	none
Nc1nc2ccccc2cc1C(=O)NCc1cccs1	none (no result: PPC-1+TRAIL kill, HSP90 inh, TROY signal inh, Platelet DG rel, TWEAK Fn14 block)
COc1ccc2c(c1O)C(=O)c1ccccc1C2=O	none (no result: TROY signal inh, C8 TRAIL sens, TWEAK Fn14 block)
Cc1nc(NCCc2cnc[nH]2)c2oc3ccccc3c2n1	none (no result: PPC-1+TRAIL kill)
CS(=O)(=O)N(CCc1ccccc1)CC(=O)NCc1ccco1	TWEAK Fn14 block 82 (no result: TROY signal inh)
COc1ccc(CCNC(=O)c2cc3cc(F)ccc3nc2C)cc1OC	TWEAK Fn14 block 51 (no result: PPC-1+TRAIL kill, HSP90 inh)
Cc1ccc(Cl)c(OCC(=O)Nc2ccc3c(c2)OCCO3)c1	none
O=C(CSc1nc2ccccc2c(=O)[nH]1)Nc1ccc([N+](=O)[O-])cc1	C8 TRAIL sens 60.9 (no result: PPC-1+TRAIL kill, HSP90 inh, Platelet DG rel)
CCOC(=O)N1CCN(C(=O)Nc2ccc3nc(C)c(C)nc3c2)CC1	none
COc1ccc(-n2c(C)cc(/C=C3/SC(=S)N(C)C3=O)c2C)cc1	TROY signal inh 52, TWEAK Fn14 block 70
COc1ccc(/C=N/NC(=S)Nc2cccc(C(=O)O)c2)cc1OC	TWEAK Fn14 block 76.2
Cc1nn(-c2nc3ccccc3s2)c(C)c1Oc1ccccc1O	TROY signal inh 62
COc1ccc(C(=O)NCCc2ccc(F)cc2)cc1OC	none
CC(C)NC(=O)N(C)C[C@@H]1OCc2cnnn2CCCC(=O)N([C@H](C)CO)C[C@H]1C	none (no result: PPC-1+TRAIL kill, HSP90 inh, Platelet DG rel)
CC(C)OC(=O)C(C(=O)C(F)(F)F)c1cc(NS(=O)(=O)c2ccc3ccccc3c2)c2ccccc2c1O (centres undefined)	TROY signal inh 68, TWEAK Fn14 block 62

Compound activity deposited in PubChem BioAssay by several laboratories.
